# Assay outcomes from PubChem.
# Most compounds without a hit are left out; they make up all but 4.6% or so of the library.
# ssDAF-12 act = S. stercoralis DAF-12 nuclear receptor activators, primary screen, cell-based, luminescence, HEK293, GRIP1 co-expression, lit1-tk-luc. HEK293 ssDAF-12/GRIP1 lit1-tk-luc reporter; % of 3 µM dafachronic acid response. activation, % at 6.8 µM. Nuclear hormone receptor DAF-12 (Strongyloides stercoralis). 370,000 tested, 1% active. AID 652126, 2013;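 active = activation above the mean over all tested compounds plus 3 SD, cut at about 0.9% in these data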;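 note: 0% = DMSO-only wells and 100% = 3 µM delta7-dafachronic acid wells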
# hgDAF-12 ag = H. glycines DAF-12 receptor agonists, primary screen, cell-based, luminescence, HEK293, GAL4 fusion, UAS-luciferase; Nuclear hormone receptor DAF-12 (Heterodera glycines), GAL4 fusion; HEK293 GAL4-hgDAF12 UAS-luciferase reporter, agonist luminescence; normalized to butyrate control; activation, % at 6.8 µM; 370,000 tested, 1.8% active; AID 687014, 2013;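 active = activation above a cutoff set at the mean of all screened compounds plus 3 SD, cut at about 10% in these data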;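 note: 0% = DMSO wells and 100% = sodium butyrate wells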
# Wee1 degr inh = Wee1 degradation inhibitors, primary screen, cell-based, HeLa, Wee1K328M-luciferase, luminescence; Wee1-like protein kinase (Homo sapiens), P30291; HeLa Luc-Wee1K328M stability; 100% = proteasome inhibitor MG132 effect; reporter increase, % at 5 µM; 220,000 tested, 1.2% active; AID 1321, 2008;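 active = activation above the mean of all tested compounds plus 3 SD, set per screening run, cut at about 8.8% in these data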;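 note: cells exposed to compound for 20 h before luminescence read; 0% = DMSO alone and 100% = MG132 at 30 µM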
# DAX1 inh-1 = DAX1 (NR0B1) inhibitors on StAR promoter, primary screen, cell-based, luminescence, SF-1 (NR5A1), full-length DAX-1; HEK293T StAR-luciferase reporter, SF-1/DAX-1 repression relief; 370,000 tested, 1.1% active; inhibition, % at 6.8 µM; AID 652010, 2013;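 active = inhibition above the mean over all tested compounds plus 3 SD, cut at about 3.6% in these data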;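 note: 0% = DAX-1 cells with DMSO and 100% = cells lacking DAX-1 with DMSO; higher inhibition means more luminescence from relief of DAX-1 repression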
# DAX1 inh-2 = DAX1 (NR0B1) inhibitors, primary screen, cell-based, HEK293, Gal4-DAX1, luciferase luminescence. Nuclear receptor subfamily 0 group B member 1 (Homo sapiens), P51843. HEK293 Gal4-DAX1 luciferase reporter. inhibition, % at 6.75 µM. 340,000 tested, 0.99% active;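 active = inhibition above the mean over all tested compounds plus 3 SD, cut at about 4.2% in these data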;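 note: 0% = DAX1-transfected cells with DMSO and 100% = empty-vector control cells with DMSO; inhibition shows as a rise in luminescence from relieved DAX1 repression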
# hcDAF12 agonist = H. contortus DAF-12 nuclear receptor activators, primary screen, cell-based, luminescence, HEK293, lit1-tk-luc reporter. HEK293 hcDAF-12 lit1-tk-luc reporter; 0% DMSO, 100% Δ7-dafachronic acid. activation, % at 6.8 µM. 370,000 tested, 1.4% active. AID 652067, 2013;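 active = activation above the mean of all tested compounds plus 3 SD, cut at about 5.5% in these data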;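 note: 100% = response to 3 µM Δ7-dafachronic acid high control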
# DAX1 conf = DAX1 (NR0B1) inhibitors relieving SF-1 repression, confirmation, cell-based, luminescence, HEK293T, full-length DAX-1, SF-1 activated StAR promoter; shares compounds with DAX1 inh-1; HEK293T StAR-promoter luciferase reporter, SF-1/DAX-1 repression; inhibition, % at 6.8 µM; 2,400 tested, 87% active; AID 652134, 2013;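 active = inhibition above the average of every tested compound plus 3 SD, cut at about 3.8% in these data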;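 note: 0% = DAX-1 cells with DMSO and 100% = no DAX-1 control cells with DMSO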
# Target sequence (P51843 whole entry, looked up): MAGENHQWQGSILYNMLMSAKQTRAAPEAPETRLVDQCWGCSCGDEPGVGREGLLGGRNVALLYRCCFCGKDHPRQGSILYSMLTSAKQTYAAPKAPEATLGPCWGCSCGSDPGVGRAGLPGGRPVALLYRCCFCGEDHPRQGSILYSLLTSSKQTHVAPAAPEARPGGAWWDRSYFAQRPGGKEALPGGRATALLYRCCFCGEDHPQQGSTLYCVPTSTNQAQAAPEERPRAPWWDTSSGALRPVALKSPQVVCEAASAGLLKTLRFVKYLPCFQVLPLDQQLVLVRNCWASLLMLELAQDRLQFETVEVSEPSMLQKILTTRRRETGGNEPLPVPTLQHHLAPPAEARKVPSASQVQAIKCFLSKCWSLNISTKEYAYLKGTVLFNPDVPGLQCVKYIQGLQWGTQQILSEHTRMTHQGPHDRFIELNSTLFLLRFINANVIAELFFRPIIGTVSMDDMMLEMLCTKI
# SF1 AF2mut Luc = StAR reporter signal changes without DAX1, counter-screen for DAX1 inhibitor project, cell-based, luminescence, AF-2 mutant SF-1, transactivation; AID 652136, 2013; 2,400 tested, 78% active; HEK293 StAR-luciferase, SF-1 AF2 mutant; shares compounds with DAX1 inh-1; inhibition, % at 6.8 µM;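 active = inhibition above the mean of all tested compounds plus 3 SD, cut at about 3% in these data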;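 note: 0% = DAX-1 transfected cells with DMSO and 100% = cells without DAX-1 with DMSO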
# LXR ag = LXR agonists, Gal4 luciferase reporter, confirmation, counter-screen for hcDAF-12 agonist project, cell-based, luminescence, HEK293, H. contortus campaign; HEK293 Gal4-LXR tk-luc reporter, 24 h; normalized: DMSO 0%, positive control 100%; activation, % at 6.8 µM; AID 743027, 2013; 3,400 tested, under 10 active; shares compounds with hcDAF12 agonist;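 active = mean percent activation of the reporter above a cutoff set as the average over tested compounds plus their standard deviation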
# hcDAF12 ag = H. contortus DAF-12 receptor agonists, confirmation, cell-based, luminescence, HEK293, lit1-tk-luc, triplicate; 3,400 tested, 61% active; AID 743032, 2013; shares compounds with hcDAF12 agonist; activation, % at 6.8 µM; HEK293 hcDAF-12 lit1-tk-luc reporter; % of Δ7-dafachronic acid response;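 active = mean activation across triplicate tests above the threshold derived from the earlier primary screen, cut at about 5.5% in these data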;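 note: 0% = DMSO only wells and 100% = 3 µM Δ7-dafachronic acid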
# hgDAF12 ag = H. glycines DAF-12 receptor agonists, confirmation, cell-based, luminescence, HEK293, GAL4-LBD fusion; shares compounds with hgDAF-12 ag; HEK293 GAL4-hgDAF12 luciferase reporter, agonist mode; percent of butyrate response; activation, % at 6.8 µM; 3,300 tested, 80% active; AID 743050, 2013;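 active = mean activation over triplicate wells above the hit cutoff derived from the earlier primary screen, cut at about 11% in these data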;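 note: 0% = DMSO low control and 100% = 2 mM sodium butyrate high control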
# LXRb DAF12 ctr = LXR agonists, Gal4 luciferase reporter, confirmation, counter-screen for hgDAF-12 agonist project, cell-based, luminescence, HEK293, H. glycines campaign | shares compounds with hgDAF-12 ag | 24 h | activation, % at 6.8 µM | 3,300 tested, under 10 active | AID 743051, 2013;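 active = mean activation of the triplicate above a set limit carried over from the primary screen, none filed active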
# Active calls of the source: *; . = no result shown.
SMILES,ssDAF-12 act,hgDAF-12 ag,Wee1 degr inh,DAX1 inh-1,DAX1 inh-2,hcDAF12 agonist,DAX1 conf,SF1 AF2mut Luc,hgDAF12 ag,LXRb DAF12 ctr,others
N/C(=N\OC(=O)c1ccc2ccccc2c1)c1ccncc1,1.1*,17*,4,5.2*,5.2*,7.1*,10*,6.2*,14*,1,LXR ag=1;hcDAF12 ag=4
O=C(Nc1nc2cc3c(cc2s1)OCO3)C1CCCCC1,0,14*,.,12*,1,9.8*,15*,7.7*,16*,1,LXR ag=1;hcDAF12 ag=5
Oc1ccc2ccccc2c1C=Nc1ccccc1Br,0,2,.,0,1,0,.,.,.,.,
C=CC[C@H](CC(=O)N[C@H](CO)Cc1ccccc1)C(=O)N[C@H](COC(=O)[C@H](CC=C)CC(=O)OC(C)(C)C)Cc1c[nH]c2ccccc12,-1,2,.,0,0,0,.,.,.,.,
Cc1ccc(/C(N)=N/OC(=O)c2cccs2)cc1,1.0*,21*,5,6.5*,2,12*,5.9*,5.1*,17*,1,LXR ag=1;hcDAF12 ag=5
O=C(O)c1cc(N/N=C/c2ccc3c(c2)OCCO3)ccc1Cl,0,17*,0,4.6*,-4,3,13*,6.0*,23*,1,
O=C(COC(=O)C1CCC(N2C(=O)C3C4CCC(C4)C3C2=O)CC1)c1ccc(F)cc1 (configuration not stated),0,1,.,0,0,0,.,.,.,.,
O=C1C=CC(O)C2(CO)OC12 (configuration not stated),-1,-2,.,-1,0,3,.,.,.,.,
CCOc1ccc(C(=O)Nc2c(C(N)=O)oc3ccccc23)cc1,0,6,4,-1,0,1,.,.,.,.,
O=C(O)CC/C(=N/NC(=O)c1cccs1)c1ccccc1,1,14*,0,5.8*,3,9.6*,3.8*,3.3*,11*,0,LXR ag=0;hcDAF12 ag=2
C(=N\Nc1ccccn1)/c1ccc2c(c1)OCCO2,1,27*,4,5.6*,1,6.0*,15*,9.4*,22*,1,
O=C(OCC#CCSc1nnc(-c2cccc3ccccc23)o1)C1CCCC1,-2,0,.,.,.,-3,.,.,.,.,
CC(NC(=O)COC(=O)Cc1ccccc1[N+](=O)[O-])c1ccccc1 (configuration not stated),-1,2,1,0,0,0,.,.,.,.,
Nc1ccccc1C(=O)NNC1=C(C(=O)C(F)(F)F)CCC1,0,17*,2,7.2*,15*,9.2*,13*,6.5*,18*,0,LXR ag=0;hcDAF12 ag=1
COc1ccc(/C=C/C(=O)O/N=C(\N)c2ccccn2)cc1OC,0,29*,.,6.2*,1,7.2*,5.4*,3.0*,11*,1,LXR ag=1;hcDAF12 ag=4
CSc1nc2ccc(NC(=O)c3ccc(F)c(F)c3)cc2s1,-1,8,-1,2,1,1,.,.,.,.,
CC(=O)NC12CC3CC(C1)CC(C(=O)OCC(=O)c1cc(C)n(C)c1C)(C3)C2,0,16*,.,9.8*,1,6.7*,11*,7.1*,14*,1,LXR ag=1;hcDAF12 ag=6.2*
CCCCNC(=O)C[C@@H]1C[C@@]2(C(=O)OC)CC(C)(C)CC=C2N(CCc2ccc(OC)c(OC)c2)C1=O,-1,-1,.,0,.,-1,.,.,.,.,
Cc1ccc(NC(=O)c2c(C)nc3ccccn23)cc1C,-1,14*,0,5.8*,5.6*,1,8.9*,6.1*,16*,1,
CCCCCC(=O)N1C[C@H](n2cc(C3CC3)nn2)[C@@H](O)C[C@@H]1c1ccccc1,-1,-3,.,1,2,0,.,.,.,.,
CCCC(=O)Nc1ccc(-c2nc3cc(C)c(C)cc3o2)cc1,1.6*,13*,0,5.5*,2,5,14*,8.7*,16*,1,
CCCNC(=O)c1cc2c(c(-c3cccc(-c4cc5ccccc5o4)c3)n1)[C@H](CCO)N(C(=O)NC(C)C)C2,-1,-5,.,-4,.,-3,.,.,.,.,
O=C(Nc1ccccc1)OCCCCOC(=O)Nc1ccccc1,-1,5,.,-1,-1,-1,.,.,.,.,
O=c1c2ccccc2oc2c1oc1ccccc12,0,15*,.,6.6*,3,5,7.3*,6.5*,13*,0,
O=C(CCNC(=O)c1ccccc1Cl)Nc1ccc(S(=O)(=O)N2CCOCC2)cc1,-1,0,.,1,2,-1,.,.,.,.,
